Records with an inconclusive call do not appear. Where a call stands in place of a potency, no number is given. Calls of active or inactive are those of the source. Calls come from the whole dose curve; as a rule, active = well fitted curve in the direction sought with a large enough effect; inconclusive = small, poorly fitted or top-dose-only effect, or another doubt; inactive = no such curve, though single readings can be large; an effect the other way counts as inactive or inconclusive.
Key:
[1] = qHTS for Inhibitors of the Aldehyde Dehydrogenase Family (ALDH1A2, ALDH1A3, ALDH2, ALDH3A1) (AID 2061307); note: nearly all actives have a fitted effect of over 50% in size; for potency: test system not described further here; potency is the fitted concentration of half-maximal effect
[2] = molecular target: Aldehyde dehydrogenase, mitochondrial (Homo sapiens) (UniProt P05091); experiment: qHTS for Inhibitors of the Aldehyde Dehydrogenase Family (ALDH2) Primary screen (AID 2061308); note: nearly all actives have a fitted effect of over 55% in size
[3] = molecular target: Retinaldehyde dehydrogenase 3 (Homo sapiens) (UniProt P47895); experiment: qHTS for Inhibitors of the Aldehyde Dehydrogenase Family (ALDH1A3) Confirmatory screens (AID 2061311); note: nearly all actives have a fitted effect of over 60% in size; note: potency is the fitted concentration of half-maximal effect
[4] = molecular target: Retinal dehydrogenase 2 (Homo sapiens) (UniProt O94788); experiment: qHTS for Inhibitors of the Aldehyde Dehydrogenase Family (ALDH1A2) Confirmation screens (AID 2061314); note: nearly all actives have a fitted effect of over 65% in size; note: potency is the fitted concentration of half-maximal effect
[5] = molecular target: Aldehyde dehydrogenase 1A1 (Homo sapiens) (UniProt P00352); experiment: qHTS for Inhibitors of the Aldehyde Dehydrogenase Family (ALDH1A1) Confirmatory screens (AID 2061316); note: nearly all actives have a fitted effect of over 65% in size; note: potency is the fitted concentration of half-maximal effect
[6] = molecular target: Retinaldehyde dehydrogenase 3 (Homo sapiens) (UniProt P47895); experiment: qHTS for Inhibitors of the Aldehyde Dehydrogenase Family (ALDH1A3) Primary screen (AID 2061315)

COc1ccc(NC(=O)c2cc(C3CC3)nc3c2c(C)nn3-c2ccccc2)cc1OC
Potency [1]: inactive

NC(=O)C1CCN(c2ncc(-c3ccc4c(c3)OCO4)s2)CC1
Potency [1]: 5.04 µM (active)
Potency [2]: inactive
Potency [3]: 17.8 µM (active)
Potency [4]: inactive
Potency [5]: 12.7 µM (active)

COc1ccc(-c2c(NC(C)=O)sc3c2CCNC3)cc1
Potency [1]: inactive
Potency [2]: inactive
Potency [3]: inactive
Potency [4]: 20.1 µM (active)
Potency [6]: inactive
Potency [5]: 11.3 µM (active)

C=C1CN(Cc2ccc(C(=O)Nc3ccccc3N)cc2)C(=O)c2ccccc21
Potency [1]: 15.8 µM (active)
Potency [2]: inactive
Potency [3]: inactive
Potency [4]: inactive
Potency [6]: inactive

O=C(O)c1ccc(O)c2ncc(N3CC(N4CCOCC4)C3)cc12
Potency [1]: inactive
Potency [2]: inactive
Potency [3]: 12.7 µM (active)
Potency [4]: 15.9 µM (active)
Potency [6]: inactive

CN(C)[S+](=O)([O-])c1ccc(-c2cncc(NC(=O)c3cccs3)c2)cc1
Potency [1]: 2 µM (active)
Potency [2]: inactive
Potency [3]: 0.562 µM (active)
Potency [4]: 6.31 µM (active)
Potency [6]: inactive
Potency [5]: inactive

Cc1ccc(-c2cc(C(=O)Nc3ccc(-c4noc(=O)[nH]4)cc3)c3ccccc3n2)cc1C
Potency [1]: 7.08 µM (active)
Potency [2]: inactive
Potency [3]: 11.2 µM (active)
Potency [4]: inactive
Potency [6]: inactive
Potency [5]: inactive

O=C(Nc1cccc2nn(-c3ccc(F)cc3)cc12)c1ccccn1
Potency [1]: inactive
Potency [2]: inactive
Potency [3]: inactive
Potency [4]: inactive
Potency [6]: inactive
Potency [5]: 28.3 µM (active)

COc1ccc(-n2c(C)c(C(C)=O)c3cc(O)ccc32)cc1
Potency [1]: inactive
Potency [2]: inactive
Potency [3]: inactive
Potency [4]: inactive
Potency [6]: inactive
Potency [5]: inactive

N#Cc1nc(Nc2cccc([N+](=O)[O-])c2)nc(NC2CCCC2)n1
Potency [1]: 5.62 µM (active)
Potency [2]: inactive
Potency [3]: 22.4 µM (active)
Potency [4]: 6.34 µM (active)
Potency [6]: inactive

COc1ccc(C2Nc3ccccc3C(=O)N2Cc2cccc3ccccc23)cc1COc1ccc(NC(C)=O)cc1 (stereo not drawn)
Potency [1]: 3.55 µM (active)
Potency [2]: inactive
Potency [3]: 12.6 µM (active)
Potency [4]: 22.5 µM (active)
Potency [6]: inactive
Potency [5]: 4 µM (active)

Cc1occc1-c1ccc2ncnc(NCCc3cnc[nH]3)c2c1
Potency [1]: inactive
Potency [2]: inactive
Potency [3]: 3.57 µM (active)
Potency [4]: 28.3 µM (active)
Potency [6]: inactive

Cc1[nH]cnc1C[C@H]1CCc2c(C)c3ccccc3n2C1=O
Potency [1]: 8.96 µM (active)
Potency [2]: inactive
Potency [3]: 3.18 µM (active)
Potency [4]: 11.3 µM (active)
Potency [6]: inactive

Oc1ccc(COC2CCN(Cc3ccccc3)C2)c2cccnc12 (stereo not drawn)
Potency [1]: inactive
Potency [2]: inactive
Potency [3]: 12.7 µM (active)
Potency [4]: inactive
Potency [6]: inactive

O=C(c1ccco1)N1CCN(c2nc(-c3ccc(Br)cc3)cs2)CC1
Potency [1]: 3.98 µM (active)
Potency [2]: inactive
Potency [3]: 15.8 µM (active)
Potency [4]: inactive
Potency [6]: inactive

COc1ccccc1-c1nc(-c2ccc(C(=O)O)cc2)no1
Potency [1]: 2.14 µM (active)
Potency [2]: inactive
Potency [3]: 1.13 µM (active)
Potency [4]: inactive
Potency [5]: inactive

CN(CC(=O)Nc1cccc(N2CCOCC2)c1)Cc1c(O)ccc2ccccc12
Potency [1]: 5.65 µM (active)
Potency [2]: inactive
Potency [3]: 12.7 µM (active)
Potency [4]: 11.3 µM (active)
Potency [6]: inactive
Potency [5]: 4 µM (active)

O=C(Nc1ccc(N2CCOCC2)nc1)c1cccs1
Potency [1]: 25.1 µM (active)
Potency [2]: inactive
Potency [3]: 22.5 µM (active)
Potency [4]: 22.5 µM (active)
Potency [6]: inactive
Potency [5]: 12.7 µM (active)

Cc1c(C(=O)OCC2CCCCO2)[nH]c2c1C(=O)CC(c1ccco1)C2 (stereo not drawn)
Potency [1]: inactive
Potency [2]: inactive
Potency [3]: 14.1 µM (active)
Potency [4]: 7.12 µM (active)
Potency [6]: inactive
Potency [5]: 1.42 µM (active)

Oc1ccc(CNc2cc(C(F)(F)F)ccn2)c2cccnc12
Potency [1]: 20.1 µM (active)
Potency [2]: inactive
Potency [3]: 5.65 µM (active)
Potency [4]: 7.12 µM (active)
Potency [5]: 11.3 µM (active)

O=C1Nc2c(Cl)cccc2/C1=C\c1cc(Cl)c(O)c(Cl)c1
Potency [1]: 1.79 µM (active)
Potency [2]: inactive
Potency [3]: inactive
Potency [4]: 25.2 µM (active)
Potency [6]: inactive
Potency [5]: 7.12 µM (active)

CC(=O)Nc1ccc(-c2c(NC(C)=O)sc3c2CCNC3)cn1
Potency [1]: inactive
Potency [2]: inactive
Potency [3]: inactive
Potency [4]: 11.3 µM (active)
Potency [6]: inactive
Potency [5]: 17.9 µM (active)

COc1ccc(C2Nc3cccc(OC)c3C(=O)N2Cc2ccccc2)cc1COc1ccc(NC(C)=O)cc1 (stereo not drawn)
Potency [1]: 1.13 µM (active)
Potency [2]: inactive
Potency [3]: 12.7 µM (active)
Potency [4]: 10.1 µM (active)
Potency [6]: inactive
Potency [5]: 11.3 µM (active)

COc1ccc(C2Nc3ccccc3C(=O)N2Cc2ccccc2)cc1COc1ccc(C#N)cc1 (stereo not drawn)
Potency [1]: 1.01 µM (active)
Potency [2]: inactive
Potency [3]: 12.6 µM (active)
Potency [4]: 0.896 µM (active)
Potency [6]: inactive

Reference: PubChem BioAssay (NCATS)
